Among the data in PubChem BioAssay AID1508600 (Functional Genomics Laboratory (NCATS/FGL), 2020) are z-score values, retold here.

The whole screen tested about 53,000 sequences, of which about 3,700 (7%) were called active.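 How the source made its calls: active means gene knockdowns whose robust z-score for IL-1 alpha signal is at least 2 or at most -2, so actives lie on both sides; inactive means the rest.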 Only a selection was taken, and actives are over-represented in it overall.

The assay can be described thus: Components of the Cytosolic LPS Sensing Pathway: Gene Identification via Genome-wide siRNA Screen.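 Further: robust z of the log signal after scaling to non-targeting control siRNA wells of the plate.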 The note with it: RAW264.7 macrophages, IL-1a HTRF, actives lie on both sides, screened at 100 nM (by protocol), cells primed 5 h with Pam3CSK4 first. Put shortly: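 Read-out: IL-1a HTRF on supernatant, divided by plate negative-control median ×100, log-transformed and converted to robust z-score. Cells were RAW264.7 given 100 nM siRNA, Pam3CSK4-primed 5 hours, then LipidA-transfected 24 hour.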
For orientation: In TR-FRET formats the signal depends on donor and acceptor labels being close together.
For CCAGUCAUUGUGCUUGUUATT against Sox12, the z-score is 0.929 (inactive).
On to GGUCCUGGAAUCUCAAAAUTT against Entpd1, for which the z-score was -0.506 (inactive).
In the case of CGGUCCAGGAAGAAUGUUUTT against Bckdhb, the z-score is -0.781 (inactive).
GCAGCAAUACAUCCUUCAUTT against Cdh1: the z-score is 1.12 (inactive).
Consider GCUAGAUGCUAUGAAGCGATT against Ap3b1, for which the z-score is -0.406 (inactive).
In the case of GCCAACCAUCAGUUUAUACTT against Mboat1, the z-score was -0.31 (inactive).
Regarding CGAAGGCUUCCCUUUUAUCTT against Tmem150b, the z-score was 2.67 (active).
For GGCCUUGAAAUCGUUUUUUTT against Tceal8, the z-score is 0.534 (inactive).
As for GGACACAAUCCAGAACCAGTT against Angpt4, the z-score is -0.189 (inactive).
The value for GUUACAGUAUUCUAUGGGATT against Olfr1080 was 0.508 (inactive).
Under GGAAAAAAUUAAAGAGCACTT against Gmcl1 stands 2.15 (active); under “GCCACAGAAAGUGAUUGAGTT against Rbp7”, -0.418 (inactive); under GCCUCAUUUGCUUCACUGUTT against Cd163l1, 0.148 (inactive).
GGACCUAAUCCAUAAGGUCTT against Pcyox1l: the z-score was -0.379 (inactive).
In the case of GCGAGAGAUGAAAUGGGUGTT against Tbc1d10c, the z-score is 1.07 (inactive).
On to GAGCCAAAUCAGGAACAGCTT against Trim29, for which the z-score was 1.4 (inactive).
Regarding GGAGAACUAUUCAGAAACUTT against Btbd11, the z-score is -0.0178 (inactive).
Regarding GGAAAGAGCAAACAGUUCCTT against Il1f6, the z-score is -2.09 (active).
Regarding GGAAGGCCAUUUCAACUAATT against Olfr1367, the z-score is 1.54 (inactive).
For the sequence GGAGCAGAGAAACUUCUCGTT against Gigyf1, the z-score is -2.09 (active).
Consider GGACAUCAGUUGUCCUAGCTT against Ano6, for which the z-score was -0.285 (inactive).
The value for GGAAAAAGAACACCUUUUATT against Ints6l was -0.74 (inactive); that for GAUGCUCUCUGCUCUGAGATT against C030016D13Rik was -0.0555 (inactive).
The value for GGCUGUUCGGGUGACUAUUTT against Il17re was -2.83 (active); that for GCAGAAACGAUUGUACCAUTT against Ar was 1.37 (inactive); that for CUUUGUCAGCCAUGUAUCCTT against Tas2r104 was 0.468 (inactive).
With GGCAGCAUUAAAACUUAAGTT against Chtop, the z-score is 2.71 (active).
The value for GGAAUCAUCUUCAUUGACCTT against Agpat1 was 0.0827 (inactive); that for GGAGUGUGCCCUGAAAGAUTT against Psrc1 was -0.215 (inactive).
Regarding CCUCUGGAUCUACGAGCUGTT against Odf4, the z-score is -0.00669 (inactive).
Under CGAGAUUAUCAGUCAAUUGTT against Tex24 stands 2.02 (active); under GGAUGGAGGAAGACUCGAUTT against Etv6, 2.14 (active); under GCGGAAUUUGGUUUCUAUUTT against Etv2, -0.432 (inactive).
Under AGAAAUGCCUCUUCAGUGATT against Olfr884 stands 1.59 (inactive); under GCAGGUUAGAGUCACUUGUTT against Trim67, 0.143 (inactive); under GGGCGUAGAAACAGCAACUTT against Ushbp1, -2.14 (active).
Under “GGAUGUUCUACUGCUACACTT against Dtwd1” stands -0.706 (inactive); under GGGAGACCGGCAAAAAAAATT against Pde1b, 0.999 (inactive); under GGCAUGAAUGAGUUUAUCATT against Vps8, -1.12 (inactive).
With GGGUCCUUUUUCACAUGGUTT against Asph, the z-score is 2.82 (active).
GGUGUAUUAAAAUGUCAGUTT against Marveld2: the z-score is 1.92 (inactive).
On to GCAUUUCCUUAACACUCCCTT against Msmb, for which the z-score is -0.614 (inactive).
As to GUAAUCACCUUAAAGAUGUTT against Cebpb, the z-score is 1.32 (inactive).
In the case of GGGAGAGGACGACAUUUACTT against Otx2, the z-score is 0.645 (inactive).
Regarding GGCACAGACGGAUCAACAGTT against Clcn3, the z-score is -0.725 (inactive).
Under GCUAUAGACAAGGAGAGUATT against Galnt6 stands 0.62 (inactive); under GCAUACAACUGUUCAUAGATT against Nsrp1, -0.476 (inactive); under GGCUACUCGGCCCUCUGUUTT against 4930404N11Rik, -1.67 (inactive).
As for GGGCUCUACUAUUUUUUUUTT against Polh, the z-score was -2.68 (active).
The value for GCCAAACUGCGUCUGAAUGTT against Rras was 0.62 (inactive); that for GGGACAUGAGCCAUUCAUCTT against Lcor was 0.749 (inactive).
Consider GCUUACUUUGGAACACAAATT against Tex18, for which the z-score was 1.22 (inactive).
Under GGUACUGAGGUGAGCCUCUTT against Myocd stands -2.45 (active).
Take GGGCGAACAGGACAAUUAUTT against Med22: the z-score is -0.421 (inactive).
CCUCUUCUGCGCGGAUUUGTT against Ffar4: the z-score was 0.708 (inactive).
As to GGUAUUUGCUGAACUGUUUTT against Ckmt1, the z-score was -0.931 (inactive).
Consider GGAGAAGAAGAUUUUUGGCTT against Gpr108, for which the z-score was -0.684 (inactive).
As to GGGUGCAGUGGAGUCUAUUTT against Smc1a, the z-score was -1.31 (inactive).
With GGUCAUCCUUUUUCAGUACTT against Lhx6, the z-score was 2.28 (active).
Consider GGGUGAACUCGGACAUUGATT against Spata19, for which the z-score is -0.754 (inactive).
For UUCAAAUAAACUCUCUGCUTT against Krtap31-2, the z-score was 0.802 (inactive).
As to GGGUUACUUUAGCUAUUUCTT against Rbm14, the z-score is -1.11 (inactive).
With GCUAGUGGUAAGUCAACCATT against Iqsec1, the z-score is -0.882 (inactive).
On to CCUUGUUACUAUACUACACTT against Ppp1r2, for which the z-score was 2.59 (active).
For the sequence GGAUUUCGAGAAAAUCAACTT against Kctd4, the z-score was -0.225 (inactive).
For the sequence GCCAACGAAAAAUGACCUCTT against Wnt2, the z-score was -0.046 (inactive).
Regarding GCACCUGAAGACUAAUGUUTT against Gcnt2, the z-score is 0.509 (inactive).
On to GGCAGAAAGAUUAUGAGUUTT against Gpr171, for which the z-score is 2.35 (active).
For the sequence GCUGGAGAUCUAAAAACAGTT against Mphosph10, the z-score was 1.54 (inactive).
